The source of these data is PubChem BioAssay AID738 (SRMLSC, 2007).

The whole screen tested about 98,000 compounds, of which about 4,900 (5%) were called active. Only a selection was taken, and actives are over-represented in it overall. Values without a mark were called inactive. No stated cut-off is given here; in the data, active means inhibition above about 30%; inactive means the rest.

Broadly, the inhibition is the relative decrease from the control value, in per cent.

A short description of the experiment: yeast control strain growth suppression – counter-screen for post-Golgi transport modulator project, primary screen (AID 738). Particulars: efflux-deficient yeast background strain, growth absorbance A615, 16 h; at 10 µM; active compounds read high. (A counterscreen serves to expose hits that act by an unwanted route or on another target.)
Regarding `O=C(COc1ccc(Cl)cc1)Nc1ccccc1CO`, the inhibition is 36.8% (active).
The value for `CCOC(=O)N1CCN(c2c(NCCCN3CCCC(C)C3)c(=O)c2=O)CC1` (stereo unspecified) was -0.16%; that for `CCC(C)Sc1nnc(-c2c[nH]c3ccccc23)n1CCOC` (stereo unspecified) was 0.59%.
Under `O=C(N/N=C/c1ccsc1)c1cc(O)cc(O)c1` stands 1.53%; under `CC(C)NC(=O)c1ccc(Sc2ccccc2)c([N+](=O)[O-])c1`, -2.82%; under `Cn1sc(NC(=O)c2ccccc2)nc1=O`, 4.34%.
In the case of `O=C(Cc1ccc(-n2c(=O)[nH]c3ccccc3c2=O)cc1)N1CCN(c2cccc(Cl)c2)CC1`, the inhibition is 37.3% (active).
The value for `COc1ccc(NC(=O)ON=C2c3ccccc3-c3ccccc32)cc1` was 3.19%; that for `COc1cccc(/C=N\Nc2nncc(-c3ccccc3)n2)c1` was 7.59%; that for `O=C(Nc1ccccc1)OCc1cc(-c2ccc(Cl)cc2)on1` was 10.1%.
Under `Cc1cc([N+](=O)[O-])c(-c2ccc(/C=N/n3cnnc3)o2)cc1Cl` stands 19.7%; under `CCCCC(=O)Nc1nc(C)c(-c2csc(Nc3ccc(Cl)cc3)n2)s1`, 1.53%; under `O=C(Nc1ccc(Cl)cc1)N1CCc2[nH]c3ccccc3c2C1`, 36.5% (active).
Under `Cc1ccc(S(=O)(=O)NCC(=O)N2CCN(c3ccccn3)CC2)cc1` stands 2.13%.
For `CCCn1c(SCC(=O)c2ccc3c(c2)OCCO3)nnc1C(C)C`, the inhibition is 43.7% (active).
The value for `COCCn1c(CN(Cc2ccccc2)Cc2ccccc2)nc2c1c(=O)n(C)c(=O)n2C` was 14.8%; that for `Cc1ccc(NC(=O)N2CCC(c3nc4c(nnn4Cc4c(F)cccc4Cl)c(=O)[nH]3)CC2)cc1` was 8.76%; that for `Cn1c(=O)c(C(=O)Nc2ncccn2)c(O)c2ccccc21` was 44.2% (active).
Under `CCOC(=O)C(=O)Nc1nc(-c2ccccc2)c(CC)s1` stands -2.8%; under `O=C(CSCc1c(Cl)cccc1Cl)NN1C(=O)c2ccccc2C1=O`, 8.98%; under `COc1ccccc1C(=O)NN1C(=O)C2C3C=CC(O3)C2C1=O` (stereo unspecified), 3.54%.
Turning to `COc1ccc2[nH]cc(/C=C(/C#N)S(=O)(=O)c3ccccc3)c2c1`, the inhibition is 36.8% (active).
Under `CCOc1[nH]n(-c2ccc(Cl)cc2)c(=O)c1C=Nc1ccc(O)cc1` stands 1.52%; under `Cc1ccccc1NC(=S)Nc1cccc([N+](=O)[O-])c1`, -0.57%.
Under `Cc1ccccc1OCC(=O)Nc1ccc(N2CCN(C(=O)C(C)C)CC2)c(Cl)c1` stands 6.6%; under `Clc1ccccc1SCc1nc2ccccc2[nH]1`, 9.02%.
The value for `Cc1[nH]n(-c2cccc(Cl)c2)c(=O)c1-c1ccc(Cl)cc1` was 55.6% (active); that for `COC(=O)c1[nH]c2cccc(C)c2c1NC(=O)CN1CCCc2ccccc21` was 19.7%.
`CC(c1ccco1)N(C(=O)Nc1ccccc1)C1CCCCC1` (stereo unspecified): the inhibition was 34.8% (active).
The value for `S=C(NCCC1=CCCCC1)Nc1ccccc1` was 2.15%.
Under `CCOc1ccc(-n2c(N)c(C(=O)NCC3CCCO3)sc2=S)cc1` (stereo unspecified) stands 3.93%; under `CCOC(=O)c1c(NC(=S)NC(=O)c2ccco2)sc2c1CCCC2`, 3.33%; under `CC(C)C(c1nnnn1Cc1ccccc1)N1CCC(C(N)=O)CC1` (stereo unspecified), -0.16%.
The value for `COc1ccc(OCC(=O)NN2Cc3ccccc3C2=N)cc1` was 30.9% (active); that for `COc1cccc2c1OCC(C(=O)NCc1ccc(Cl)cc1Cl)=C2` was 9.54%.
`CCCSc1nsc(N)n1`: the inhibition was 3.53%.
For `CN(Cc1ccccc1)C(=O)CCNC(=O)Cn1cnc2ccccc2c1=O`, the inhibition is 32.8% (active).
Under `Cc1nn(-c2ncc(C(F)(F)F)cc2Cl)c(=O)n1-c1ccccc1` stands 10.2%; under `Cc1ccc(-c2noc(CC(c3ccccc3)c3ccccc3)n2)cc1`, 3.45%; under `COc1cc2c(cc1OC)C(C(=O)NCc1ccco1)C1c3ccccc3CCN1C2=O` (stereo unspecified), 4.7%.
Under `CCOc1ccc(C(=O)Nc2cc(OC)ccc2OC)cc1` stands -3.51%; under `O=c1c2ccccc2nc2n1C(CSCc1ccccc1)CS2` (stereo unspecified), 3.79%; under `O=C(CCOc1ccccc1)NCc1ccccc1`, 39.4% (active).
The value for `C=CCOc1cccc(CNn2cn[nH]c2=S)c1` was 5.3%.
As to `COc1ccc(C(=O)NC(=S)NNC(=O)CCc2ccccc2)cc1`, the inhibition was 31.5% (active).
The value for `COc1ccc(CCNC(=O)c2ccco2)cc1` was 14.4%; that for `O=C(NCCCn1ccnc1)Nc1ccc(Cl)cc1Cl` was 0.62%.
Consider `Cc1ccc(S(=O)(=O)N(CC(=O)N/N=C/c2ccc(F)cc2)c2cccc3cccnc23)cc1`, for which the inhibition is 6.82%.
For `Cc1ccnc(N2CCN(C(=O)CSc3nc4ccccc4nc3N3CCCCC3)CC2)c1`, the inhibition was 42.9% (active).
The value for `CS(=O)(=O)N(CC(=O)N1CCN(Cc2ccc3c(c2)OCO3)CC1)c1ccc2c(c1)OCO2` was 2.83%; that for `CCOc1cc(C(=O)Nc2ncccn2)cc(OCC)c1OCC` was -2.73%.
For `CC(=O)c1ccc(Cc2ncc(C(F)(F)F)cc2Cl)s1`, the inhibition is 5.66%.
The value for `CC(=O)c1ccc2c(c1)c1ccccc1n2CC(C)C` was 23.7%.
Under `CCOc1ccc(Cn2c(SCCCCC#N)nc3c2c(=O)n(C)c(=O)n3C)cc1OCC` stands 8.56%; under `CC(=O)NS(=O)(=O)c1ccc(NC(=O)/C=C/c2ccccc2Cl)cc1`, 4.99%.
As for `CSc1ccccc1C(=O)Nc1cccc(C(C)=O)c1`, the inhibition was -2.07%.
Under `CCCCCCOC(=O)NCC(O)c1ccccc1` (stereo unspecified) stands 4.19%; under `Oc1ccccc1/C=N/n1c(-c2cccs2)n[nH]c1=S`, 7.52%.
Under `Cc1ccc(C(=O)N2CCCCCC2)cc1Br` stands 16.6%.
Under `CCOc1c2ccc(C(=O)NCc3ccc(OC(F)(F)F)cc3)cc2nn1C` stands -2.75%; under `CCOC(=O)c1c(CN2CCOCC2)n(-c2ccccc2)c2ccc(O)cc12`, 45.2% (active).
As to `Cc1cccc2cc(CN(Cc3cccs3)C(c3nnnn3C3CCCC3)C(C)C)c(=O)[nH]c12` (stereo unspecified), the inhibition was 23%.
As to `O=[N+]([O-])c1ccc(Oc2ccc(F)cc2Br)c2ccncc12`, the inhibition is 68.3% (active).
As to `O=C(c1ccccc1)c1cc(-c2ccccn2)c(N2CCOCC2)s1`, the inhibition was 18%.
Under `COc1ccc(/C=C(\NC(=O)c2ccc(OC)c(OC)c2)C(=O)NCCc2c[nH]c3ccccc23)cc1` stands 6.34%; under `Cc1nc(NC2=NC(C(=O)Nc3ccc(Cl)cc3)CC(=O)N2)nc2ccccc12` (stereo unspecified), -4.48%; under `CCOc1ccc(OCC)c(-c2c(=O)n(OCc3ccc(Cl)cc3)c3ccccc3[n+]2[O-])c1`, 11.6%.
As to `Cc1[nH]c(=O)c(C(=O)/C=C/c2ccccc2)c2c1CCCC2`, the inhibition was 24.5%.
Under `COc1ccc(/C=C2/S/C(=N/N=C3\CC4CCC3(C)C4(C)C)NC2=O)cc1` (stereo unspecified) stands -0.57%.
Under `C/C=C/C(=O)OCC(=O)Nc1ccc(F)cc1Cl` stands 3.31%; under `Cc1cccc(N2CCN(C(=O)c3cnn4c(C(F)F)cc(-c5ccccc5)nc34)CC2)c1C`, 61.4% (active).
The value for `CC(C)c1cc(C(N)=O)c(NC(=O)c2cccc(COc3ccc(Br)cc3)c2)s1` was 15.8%.
For `COc1cc(OC)c(C(=O)Nc2ccc(N(C)C)cc2)cc1OC`, the inhibition was 27.7%.
The value for `COc1ccc2c(c1)OC(O)(C(F)(F)C(F)F)CC2=O` (stereo unspecified) was 34.1% (active); that for `CCOC(=O)N1CCN(C(c2cccnc2)c2ccc3cccnc3c2O)CC1` (stereo unspecified) was 1.65%; that for `CCn1c(SCC(=O)c2ccc3ccccc3c2)nnc1-c1cccs1` was 5.6%.
Under `O=C(CCN1C(=O)c2ccccc2C1=O)Nc1ccncc1` stands 13.3%.
The value for `O=C(O)CSCNC(=O)CC12CC3CC(CC(C3)C1)C2` was 0.28%.
Take `CC1Cc2ccccc2N1CC(=O)Nc1ccc2c(c1)OC(F)(F)O2` (stereo unspecified): the inhibition is 17.9%.
Under `O=C(CNC(=O)c1ccccc1)NCC(=O)OCc1ccc(Cl)cc1` stands 2.68%; under `Nc1ccc(Oc2ccc(Cl)cc2)cc1`, 10%; under `Cc1ccc(C2CC(=O)NC(SCC(=O)OCc3ccccc3)=C2C#N)o1` (stereo unspecified), 32% (active).
Under `COc1ccc(/C=C2\CCCC3C2=NN(C(=O)c2scnc2C)C3c2ccc(OC)cc2)cc1` (stereo unspecified) stands 9.28%; under `COCCNC(=O)c1onc(CSc2cccc(C)c2)c1C(=O)O`, -8.59%.
Turning to `Cc1ccc(/C=N\n2c(-c3ccccc3)n[nH]c2=S)s1`, the inhibition is 6.75%.
Under `O=S(=O)(O)c1nc2ccccc2n1Cc1ccc(Cl)cc1` stands 2.95%.
In the case of `Cc1ccc(-n2c(C)cc(/C=C(\C#N)C(=O)NCC3CCCO3)c2C)cc1` (stereo unspecified), the inhibition is 10.8%.
Under `CCOC(=O)Cc1csc(NC(=O)CSc2nc(C)cc(=O)[nH]2)n1` stands 3.73%; under `O=C(NCc1ccccn1)c1cc(-c2ccccc2Cl)on1`, 9.87%; under `CN1C2CCC1/C(=C\c1ccccc1Cl)C(=O)/C2=C\c1ccccc1Cl`, 25.3%.
The value for `O=C(COc1ccccc1)NCc1ccc2c(c1)OCO2` was 9.88%; that for `O=C(CN1CCN(c2nc(-c3ccccc3)cs2)CC1)NCc1ccc2c(c1)OCO2` was 44.6% (active).
Take `CC1=C(C)CC(C(=O)NNC(=O)c2ccccc2O)C(C(=O)O)C1` (stereo unspecified): the inhibition was -0.3%.
Under `O=C(Cn1cncn1)N/N=C/c1c2ccccc2cc2ccccc12` stands -2.2%; under `Cc1cc(C)c([N+](=O)[O-])cc1-c1ccc(/C=N/NC(=O)c2nonc2N)o1`, 8.91%.
The value for `O=C(CSc1ncnc2c1cnn2CCc1ccccc1)Nc1ccc(F)cc1` was -3.75%.
